aSyn 5UTR act – Activators via SNCA 5'UTR binding, MLPCN; activity score, % (tested at 7.5 µM), hits read low; AID 1814; hit rate 7.1% among 300,000; alpha-synuclein 5'UTR reporter, activators screen; in the data active = activity score below about -60%
Numbers stand for hits. Only a sample is shown.

How did CN(C)/C=C(\C#N)C(=O)Nc1ccc(F)c(Cl)c1 do in these assays?
aSyn 5UTR act: -143

Results for Cc1cccc(NCc2ccc(O)c3ncccc23)c1C ?
aSyn 5UTR act: inactive

How did O=C1C2=C(c3ccccc31)[N+](=O)C1CCCCC1N2[O-] (stereo not drawn) do in these assays?
aSyn 5UTR act: -73

How did CCCn1nnc(NC(=O)c2cccc(OCC)c2)n1 do in these assays?
aSyn 5UTR act: -141

Results for C/C(=N\Nc1cccc2cccnc12)c1ccccc1O ?
aSyn 5UTR act: -204.4

How did CC(C)=CC(=O)OCc1cc([N+](=O)[O-])cc2c1OCOC2 do in these assays?
aSyn 5UTR act: -110.0

What do the screens show for `CCOC(=O)c1cnc2c(-c3cccc(Br)c3)cnn2c1C`?
aSyn 5UTR act: -126.9

Results for N/C(=N\OC(=O)CCC1CCCC1)c1ccccc1 ?
aSyn 5UTR act: -126

How did Cc1ccc(-c2nc(-c3ccccn3)no2)cc1 do in these assays?
aSyn 5UTR act: inactive

How did CSc1ccccc1NC(=O)COc1ccc(Cl)cc1 do in these assays?
aSyn 5UTR act: -61.9

How did COc1ccc2cc(C#N)c(SCC(=O)NNC(=O)Cc3ccccc3)nc2c1 do in these assays?
aSyn 5UTR act: -78.1

How did O=[N+]([O-])c1cccc(-c2nnn(C34CC5CC(CC(C5)C3)C4)n2)c1 do in these assays?
aSyn 5UTR act: -82

How did CCOC(=O)c1ccc(Nc2ncnc3nc[nH]c23)cc1 do in these assays?
aSyn 5UTR act: -73

What do the screens show for `Clc1ccc(Sc2cnc3ccccc3n2)cc1`?
aSyn 5UTR act: -75.2

What do the screens show for `Cc1cc(C)nc(Nc2ccc(C)c([N+](=O)[O-])c2)n1`?
aSyn 5UTR act: -99

Results for [O-]/[N+](=C/c1ccc(F)cc1)c1ccc(Cl)cc1 ?
aSyn 5UTR act: -177

What do the screens show for `O=C(/C=C/c1ccccc1)Nc1cccnc1`?
aSyn 5UTR act: -143

How did c1ccc(-c2csc(NNC3=NCCCCC3)n2)cc1 do in these assays?
aSyn 5UTR act: -72

How did CSCCNC(=O)c1ccc(C(C)(C)C)cc1 do in these assays?
aSyn 5UTR act: -84

How did COc1cccc(-c2ccnc3[nH]n(-c4ccccc4)c(=O)c23)c1 do in these assays?
aSyn 5UTR act: -76

How did CCS(=O)(=O)Nc1cc(-c2nc3cccnc3s2)ccc1C do in these assays?
aSyn 5UTR act: -123

How did COC(=O)Nc1nc2c(C)cccc2s1 do in these assays?
aSyn 5UTR act: -92

Results for CCOc1cc(N2CCOCC2)c(OCC)cc1NC(=O)c1cc(-c2ccco2)nc2ccccc12 ?
aSyn 5UTR act: inactive

What do the screens show for `CCOc1ccc(CCNC(=O)c2nnn(CC(=O)Nc3ccc(C)cc3)c2N)cc1OCC`?
aSyn 5UTR act: -71

What do the screens show for `COc1cc(CNc2ccc(NC(C)=O)cc2)ccc1OCc1ccccc1C`?
aSyn 5UTR act: -121.5

Results for CC1CC1c1ccc(/C=C(\C#N)C(=O)Nc2ccccc2Cl)o1 (stereo not drawn) ?
aSyn 5UTR act: -192

How did Cc1cc(C(=O)C(C)Sc2cccc[n+]2[O-])c(C)n1-c1ccc(Cl)cc1 (stereo not drawn) do in these assays?
aSyn 5UTR act: -82

Results for CCC1CCCCN1C(=O)c1ccc(OC2CCN(C(=O)CCOC)CC2)cc1 (stereo not drawn) ?
aSyn 5UTR act: -82

How did COC(=O)c1ccc(NC(=O)Cn2nnc3ccccc32)cc1 do in these assays?
aSyn 5UTR act: -174.1

Results for CC(C)(C)c1ccc(SCCc2ccccn2)cc1 ?
aSyn 5UTR act: -127

How did O=C(NNc1c2ccccc2nc2ccccc12)c1ccc(O)cc1O do in these assays?
aSyn 5UTR act: -78.6

How did Cc1ccsc1/C=N/NC(=O)c1ccco1 do in these assays?
aSyn 5UTR act: -81.2

What do the screens show for `CN(C)/C=C/c1onc(-c2ccccc2Cl)c1C#N`?
aSyn 5UTR act: -86.7

Results for Cc1cccc(/C=N/NC(=O)c2c(-c3ccccc3)noc2C)c1O ?
aSyn 5UTR act: inactive

What do the screens show for `NS(=O)(=O)c1cccc(NC(=O)CCSc2ccccc2Cl)c1`?
aSyn 5UTR act: -120

What do the screens show for `CC(=O)Nc1nc2ccc(NC(=O)c3ccco3)cc2s1`?
aSyn 5UTR act: -77

What do the screens show for `CC1Oc2cc3oc4c(O)c(O)ccc4c(=O)c3c(O)c2C1(C)C` (stereo not drawn)?
aSyn 5UTR act: -150

How did O=C(NC(=S)NCCc1ccccc1)c1ccccc1 do in these assays?
aSyn 5UTR act: -115

Results for O=C(/C=C/c1cccs1)NCc1ccccc1 ?
aSyn 5UTR act: -110

What do the screens show for `CCOC(=O)N1CCN(c2ncnc3c2cnn3-c2ccc(Cl)cc2)CC1`?
aSyn 5UTR act: -85.7

What do the screens show for `CC(=O)N/C(N)=N/c1nc2cc([N+](=O)[O-])ccc2o1`?
aSyn 5UTR act: -97

Results for Cc1c(Cl)cccc1NC(=O)c1cc(-c2ccccc2O)n[nH]1 ?
aSyn 5UTR act: -206

What do the screens show for `O=C(NCCC1=CCCCC1)C1CCC(CNc2nc(=S)[nH]c3ccccc23)CC1` (stereo not drawn)?
aSyn 5UTR act: inactive

Results for Cc1ccc(C(=O)NCCc2c[nH]c3ccccc23)c(C)c1 ?
aSyn 5UTR act: -104.3

How did CCOCCCNC(=O)c1cccc(OC2CCN(S(C)(=O)=O)CC2)c1 do in these assays?
aSyn 5UTR act: -150.5

How did O=C(Nc1nc2c(cc3c4c(cccc42)CC3)s1)c1ccccc1Cl do in these assays?
aSyn 5UTR act: -65

Results for COc1ccccc1CCc1nnc(CCC(=O)N(C)Cc2cccc3cnccc23)o1 ?
aSyn 5UTR act: -131

How did O=C(NCCC1=CCCCC1)C(=O)c1c[nH]c2ccccc12 do in these assays?
aSyn 5UTR act: -81

How did c1ccc(CSc2ccc(-c3ccc4c(c3)OCO4)nn2)cc1 do in these assays?
aSyn 5UTR act: -150

What do the screens show for `N#C/C(=C/c1ccc(N2CCCCC2)o1)c1cccc(F)c1`?
aSyn 5UTR act: -334

Results for Cc1cccc(NC(=O)c2oc3c(c2C)C(=O)CC(C)(C)C3)n1 ?
aSyn 5UTR act: -82.7

How did Cc1nn(-c2nc3ccccc3s2)c(C)c1Oc1ccccc1O do in these assays?
aSyn 5UTR act: -77

How did O=C(Nc1cccnc1)C1CCN(S(=O)(=O)c2cccs2)CC1 do in these assays?
aSyn 5UTR act: -108

What do the screens show for `Cc1cccc(NC(=O)c2onc3c2CCCC3)c1C`?
aSyn 5UTR act: -162.0

Results for COc1ccc(-c2nn(-c3ccccc3)cc2CO)cc1 ?
aSyn 5UTR act: -86.2

Results for Cc1cccc(NC(=O)Nc2ccc(Br)cc2)n1 ?
aSyn 5UTR act: -127

How did O=C(NNC(=S)Nc1ccccc1)c1cccs1 do in these assays?
aSyn 5UTR act: -231.5

How did O=C(NC1CC1)c1sc2cc(Cl)ccc2c1Cl do in these assays?
aSyn 5UTR act: -96.6

Results for O=C(Nc1ccc2c(c1)Cc1ccccc1-2)c1ccc(Br)o1 ?
aSyn 5UTR act: -94.5

What do the screens show for `Cc1ccc(N=C2NC(=O)/C(=C/c3cccn3C)S2)cc1`?
aSyn 5UTR act: -80

How did O=C(CCN1C(=O)/C(=C\C=C\c2ccccc2)SC1=S)Nc1ccc(C(=O)O)cc1 do in these assays?
aSyn 5UTR act: -68.5

Results for Cc1ccc(/C=C/C(=O)Nc2nc3ccccc3[nH]2)cc1 ?
aSyn 5UTR act: -185.7

How did CCN(CC)C(=O)c1ccc(COc2ccccc2Cl)cc1 do in these assays?
aSyn 5UTR act: -112

What do the screens show for `COc1ccc2oc(=O)c(-c3csc(Nc4ccc(O)cc4)n3)cc2c1`?
aSyn 5UTR act: -69.6

How did Cc1ccsc1/C=N/NC(=O)c1sccc1C do in these assays?
aSyn 5UTR act: -166.8

What do the screens show for `Cc1nc2cc(-c3cccs3)[nH]n2c(=O)c1C`?
aSyn 5UTR act: -108

Results for Fc1cc(F)cc(NC(=S)N2CCC(c3ccccc3)C2)c1 (stereo not drawn) ?
aSyn 5UTR act: -98.8

How did Cc1nn(-c2nnc(NCc3ccccc3)nn2)c(C)c1Br do in these assays?
aSyn 5UTR act: -85.1

What do the screens show for `O=C(O)c1cc(N/N=C/c2ccc(OCc3ccccc3)cc2)ccc1Cl`?
aSyn 5UTR act: -172.0

How did Cc1ccc(NC(=O)c2ccc3snnc3c2)cc1C do in these assays?
aSyn 5UTR act: -165

Results for COc1ccc(/C=C/C(=O)Oc2cccc(/C=N/NC(=O)Cc3ccc(Br)cc3)c2)cc1 ?
aSyn 5UTR act: -80

What do the screens show for `CCOC(=O)C1(Cc2cccc(OC)c2)CCCN(C(=O)c2cc(CC(C)C)[nH]n2)C1` (stereo not drawn)?
aSyn 5UTR act: -118.0
